Assay results reported in PubChem BioAssay (Tox21).
Several values for one entry are separate records, joined by “and”; a condition that tells them apart may be missing. Equal values may be shown once. Results filed as inconclusive are left out. Entries that show only a call come without a potency. Where a structure was tested more than once in an assay, its records may differ in their call. Activity calls are given as the source filed them. Unless noted, calls come from the whole dose curve; as a rule, active = well fitted curve in the direction sought with a large enough effect in the repeat runs; inconclusive = weak or mixed curves; inactive = no such curve, though single readings can be large; an effect the other way counts as inactive or inconclusive.

How the values were obtained:
[1] = qHTS assay to identify small molecule agonists of the hypoxia (HIF-1) signaling pathway - cell viability counter screen (AID 1224844; calls by dose curve; note: nearly all actives have a fitted effect of over 50% in size; note: potency is the fitted concentration of half-maximal effect)
Method in brief: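 CellTiter-Glo luminescence read-out, 30 min RT, taken in the same wells as the beta-lactamase HRE reporter assay; HRE-bla ME-180 cells, 0.5% dialyzed FBS, 17 hr compound treatment at 37C, 5% CO2.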

[2] = qHTS assay to identify small molecule agonists of H2AX (AID 1224845; active = well fitted activation curve with a large enough effect in the signal ratio in the repeat runs, not every such curve was filed as active; the % refers to the signal ratio; note: potency is the fitted concentration of half-maximal effect)
Method in brief: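 Wild-type CHO-K1 cells plated overnight, then exposed 3 hr at 37C to compounds at 15 concentrations (0.76% DMSO). Lysed, then HTRF anti-pH2AX(S139)-cryptate/anti-H2AX-d2 detection after 24 hr at room temperature; emissions 665 and 620 nm.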

[3] = qHTS assay to identify small molecule agonists of the hypoxia (HIF-1) signaling pathway (AID 1224846; active = well fitted activation curve with a large enough effect in the signal ratio in the repeat runs, not every such curve was filed as active; the % refers to the signal ratio)
Method in brief: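 Beta-lactamase FRET read-out (CCF4-AM substrate) from ME-180 cells carrying an HRE-driven bla reporter, after 17 hrs compound exposure at 37C/5% CO2. Cells were seeded at 2,000 per well in 0.5% dialyzed FBS medium and preincubated 5 hrs.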

[4] = qHTS assay to identify small molecule agonists of H2AX - cell viability counter screen (AID 1224847; calls by dose curve; note: nearly all actives have a fitted effect of over 30% in size; note: potency is the fitted concentration of half-maximal effect)
Method in brief: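 Viability of CHO-K1 (wild type) cells after 3 hr compound exposure was measured by CellTiter-Glo luminescence.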

[5] = qHTS RealTime-Glo MT Cell Viability Assay in HepG2 cells - 24 hour (AID 1224867); note: nearly all actives have a fitted effect of over 50% in size
Method in brief: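 HepG2 cells were seeded at 600 cells/well together with NanoLuc luciferase and a cell-permeant prosubstrate, preincubated 5 h at 37 C/5% CO2, then pin-dosed with compounds in DMSO. Nonlytic luminescence from viable cells was read at each time point.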

[6] = qHTS RealTime-Glo MT Cell Viability Assay in HEK293 cells - 32 hour (AID 1224868); note: nearly all actives have a fitted effect of over 50% in size; note: potency is the fitted concentration of half-maximal effect
Method in brief: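 HEK293 cells were seeded at 600 cells/well together with NanoLuc luciferase and cell-permeant prosubstrate, preincubated 5 h at 37 C/5% CO2, then given compound in DMSO by pintool. Luminescence from viable-cell prosubstrate reduction was read repeatedly over 40 h.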

[7] = A CellTox Green Cytotoxicity Assay to monitor cytotoxicity in HEK293 cells - 0 hour (AID 1224869); note: nearly all actives have a fitted effect of over 50% in size
Method in brief: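 Read-out: fluorescence of a cell-impermeant cyanine dye staining DNA of dead cells, proportional to cytotoxicity. HEK293, 600 cells/well with reagent, compound (23 nL DMSO) added after 5 h; reads at 0, 8, 16, 24, 32, 40 h.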

[8] = qHTS RealTime-Glo MT Cell Viability Assay in HepG2 cells - 40 hour (AID 1224870); note: nearly all actives have a fitted effect of over 50% in size
Method in brief: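 HepG2 cells mixed with RealTime-Glo MT reagents (NanoLuc plus cell-permeant prosubstrate) were seeded at 600 cells/well, incubated 5 h at 37 C/5% CO2, then pinned with compounds in DMSO; nonlytic luminescence tracked viability during 40 h treatment.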

[9] = qHTS assay to identify small molecule antagonists of the estrogen related receptor (ERR) signaling pathway from Tox21 library (AID 1224848); note: nearly all actives have a fitted effect of over 50% in size; note: potency is the fitted concentration of half-maximal effect
Method in brief: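 First, 2,000 ERR cells per well were plated and held 6 h at 37 C/5% CO2. Next, compounds in DMSO were pinned in and left 18 h at 37 C. Finally, ONE-Glo was added and luminescence read after 30 min at room temperature.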

[10] = qHTS assay to identify small molecule agonists of the estrogen related receptor (ERR) signaling pathway from Tox21 library (AID 1224849; calls by dose curve; note: nearly all actives have a fitted effect of over 15% in size); conditions: ERR reporter cell line, ONE-Glo luciferase, 18 h; at 92.4 µM (top of the series)
Method in brief: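 Luminescence readout (ONE-Glo, 30 min RT) after 18 h compound exposure at 37 C of NTP-supplied ERR reporter cells; cells were plated 6 h before compound addition by pin tool.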

Compound	Potency [1]	Potency [2]	outcome [3]	Potency [4]	Potency [5]	Potency [6]	Potency [7]	Potency [8]	Potency [9]	activity change, positive = activation [10]
CC/C(C)=N/O	inactive	inactive	inactive	inactive	inactive	inactive	inactive	inactive	–	–
OCC(O)CS (stereo not given)	inactive	inactive	inactive	inactive	–	inactive	inactive	inactive	–	–
C=CC(C)(C)C	inactive	–	inactive	inactive	inactive	inactive	inactive	inactive	inactive	1.24% (inactive) and -3.33% (inactive)
CCCCCCCC(=O)O	inactive	inactive	inactive	inactive	inactive	inactive	inactive	inactive	–	–
CCc1cccc(O)c1	inactive	inactive	inactive	inactive	inactive	inactive	inactive	inactive	–	–
CC1=CC(=O)CC(C)(C)C1	4.49 µM (active) and inactive	–	inactive	inactive	inactive	inactive	inactive	inactive	14.1 µM (active) and inactive	–
CC1(C)C(=O)N(Cl)C(=O)N1Cl	inactive	inactive	inactive	inactive	–	inactive	inactive	inactive	–	–
O=Cc1ccc(CO)o1	inactive	–	inactive	inactive	inactive	inactive	inactive	inactive	inactive	0.746% (inactive) and -3.97% (inactive)
CC(C)=CCC/C(C)=C/C=O	inactive	inactive	inactive	inactive	inactive	inactive	inactive	inactive	–	–
Cc1ccc([N+](=O)[O-])cc1N	inactive	inactive	inactive	inactive	–	inactive	inactive	inactive	–	–
c1cnc2c(c1)ccc1cccnc12	inactive	6.35 µM (active)	–	80.8 µM (active) and inactive	inactive	3.5 µM (active) and 7.76 µM (active)	inactive	inactive	1.23 µM (active) and 1.09 µM (active) and 1.54 µM (active)	-72.1% (inactive) and -45.5% (inactive) and -63.4% (inactive)
CCN(CC)CCNC(=O)c1ccc(N)cc1	inactive	inactive	–	inactive	inactive	inactive	inactive	inactive	–	–
CCOC(=O)CC(=O)OCC	inactive	inactive	inactive	inactive	inactive	inactive	inactive	inactive	–	–
Cc1ncc(CO)c(CO)c1O	inactive	inactive	–	inactive	inactive	inactive	inactive	inactive	–	–
